Here are results for 40 compounds from PubChem BioAssay (EPA / NIEHS).

Active and inactive are the calls of the source. How the source made its calls: active means hit-call score of the fitted dose curve at least 0.9, where 1 is the maximum; inactive means score below 0.9.

Sequence of Aryl hydrocarbon receptor (Homo sapiens) (P35869 whole entry, looked up): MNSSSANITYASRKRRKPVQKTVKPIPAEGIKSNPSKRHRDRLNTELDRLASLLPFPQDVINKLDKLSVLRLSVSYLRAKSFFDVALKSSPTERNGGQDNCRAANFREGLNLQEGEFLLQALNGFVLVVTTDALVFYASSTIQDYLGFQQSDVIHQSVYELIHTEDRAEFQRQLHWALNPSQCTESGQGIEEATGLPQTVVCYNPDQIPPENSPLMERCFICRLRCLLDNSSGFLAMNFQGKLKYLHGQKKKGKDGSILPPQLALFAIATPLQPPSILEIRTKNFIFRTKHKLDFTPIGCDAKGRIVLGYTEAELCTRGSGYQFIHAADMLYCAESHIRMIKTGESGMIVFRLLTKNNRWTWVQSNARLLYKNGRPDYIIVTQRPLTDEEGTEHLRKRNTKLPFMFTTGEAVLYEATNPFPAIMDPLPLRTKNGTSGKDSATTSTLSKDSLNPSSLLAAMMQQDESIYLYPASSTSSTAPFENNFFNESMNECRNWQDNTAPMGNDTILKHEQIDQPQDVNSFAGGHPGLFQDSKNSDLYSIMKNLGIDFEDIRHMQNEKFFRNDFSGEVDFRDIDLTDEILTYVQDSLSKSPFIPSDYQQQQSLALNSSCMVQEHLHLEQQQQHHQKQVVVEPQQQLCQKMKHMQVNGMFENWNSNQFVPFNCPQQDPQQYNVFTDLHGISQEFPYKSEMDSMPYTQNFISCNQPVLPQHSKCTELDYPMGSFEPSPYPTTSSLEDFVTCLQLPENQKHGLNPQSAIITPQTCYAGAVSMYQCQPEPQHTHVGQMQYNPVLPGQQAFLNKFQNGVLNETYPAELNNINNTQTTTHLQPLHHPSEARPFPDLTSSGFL

This test deals with Aryl hydrocarbon receptor (Homo sapiens) (UniProt P35869). The test can be described thus: ATG_Ahr_CIS: Attagene CIS-FACTORIAL HepG2 Assay for human Aryl Hydrocarbon Receptor (Ahr) (AID 2282930). The conditions noted are these: HepG2 AhR cis-factorial reporter transcription; actives raise or lower the signal. The protocol:
ATG_CIS is a cell-based, multiplexed-readout assay that uses HepG2, a human liver cell line, with measurements taken at 24 hours after chemical dosing in a 24-well plate.ATG_Ahr_CIS is one of 52 assay component(s) measured or calculated from the ATG_CIS assay. It is designed to make measurements of mRNA induction, a form of inducible reporter, as detected with fluorescence intensity signals by Reverse transcription polymerase chain reaction (RT-PCR) and Capillary electrophoresis technology.Data from the assay component ATG_Ahr_CIS was analyzed into 1 assay endpoint. This assay endpoint, ATG_Ahr_CIS, was analyzed with bidirectional fitting relative to DMSO as the negative control and baseline of activity. Using a type of inducible reporter, measures of mRNA for gain or loss-of-signal activity can be used to understand the reporter gene at the transcription factor-level as they relate to the gene AHR. Furthermore, this assay endpoint can be referred to as a primary readout, because this assay has produced multiple assay endpoints where this one serves a reporter gene function. To generalize the intended target to other relatable targets, this assay endpoint is annotated to the dna binding intended target family, where the subfamily is basic helix-loop-helix protein.
Human liver HepG2 cells are transiently transfected with multiple reporter transcription units (MRTUs) in 6-well plates using FuGene 6 reagent (Roche; 3 ml FuGene/1 mg DNA). The MRTU constructs are regulated by a cis-regulating element (promoter). […] A major difference between the CIS and TRANS system is that in CIS activities of endogenous TFs are measured, whereas the TRANS assay evaluates changes in activities of exogenous, chimeric NR-Gal4 proteins. […] At the end of 24 hour incubation, total RNA was isolated using TriZol reagent (Invitrogen). The isolated RNA is then reverse-transcribed using oligo(dT) primer and Mo-MLV reverse transcriptase (Invitrogen) with DNAse I (Ambion) treatment for 30 min. The one-tenth of the produced cDNA was amplified by PCR using Taq DNA polymerase (Invitrogen) and two reporter sequence-specific primers. The PCR products were fluorescently labeled by primer extension with 6-arboxyfluorescein (6-FAM) 5'-labeled reporter sequence-specific primer (2 min at 95 C, 20 s at 68 C and 10 min at 72 C) and these products were digested with 5U of HpaI (New England Biolabs) for 2h at 37 C. […] The raw capillary electrophoresis data was processed using Attagraph software (Attagene).
As to `COC(=O)C1=C(C)NC(C)=C(C(=O)OCCN(C)Cc2ccccc2)C1c1cccc([N+](=O)[O-])c1` (stereo not given), the compound was classed as inactive. As for `CC(C)C[C@H]1C(=O)N2CCC[C@H]2[C@]2(O)O[C@](NC(=O)[C@@H]3C=C4c5cccc6[nH]c(Br)c(c56)C[C@H]4N(C)C3)(C(C)C)C(=O)N12`, the outcome was inactive. Same read-out and setting: the same measure for `CCCCCCCCCCCCCOS(=O)(=O)O`: “inactive”; for `COc1cccc(OC)c1`: “inactive”; for `CCCCCCC#CC(=O)OC`: “inactive”. Turning to `CC(=O)C=CC1=C(C)CCCC1(C)C`, the result was inactive. For the compound `CN(C)CCOCCN(C)C`, the call was inactive. For the compound `Cc1cccc(Nc2ccccc2C(=O)O)c1C`, the result was inactive. Regarding `COc1ccc(Nc2ccccc2)c(C)c1`, the outcome was inactive. A word on the AC50: it is the concentration giving half of the maximal activity seen. `O=C1c2ccccc2C(=O)N1SC1CCCCC1`: the AC50 is 26.9 µM (active). For `CC1CCC2CC1C2(C)C` (stereo not given), the outcome was inactive. In the case of `CCCCCC(CO)CCC` (stereo not given), the compound was called inactive. In the case of `Cc1c(N(C)C)c(=O)n(-c2ccccc2)n1C`, the AC50 is 64.9 µM (active). `CNCCCC12CCC(c3ccccc31)c1ccccc12`: the call was inactive. For `CN(CCOc1ccc(CC2SC(=O)NC2=O)cc1)c1ccccn1` (stereo not given), the result was inactive. Consider `Cc1ccc(C=O)cc1`, for which the compound was called inactive.

In the case of `O=S(=O)(O)NC1CCCCC1`, the compound was classed as inactive. Consider `O=c1oc(=O)c2cc3c(=O)oc(=O)c3cc12`, for which the call was inactive.

Turning to `COc1ccc(NC(=O)CC(C)=O)cc1`, the outcome was inactive.

Turning to `NCCCCCCN`, the result was inactive.

On to `CCCCNC(=O)NS(=O)(=O)c1ccc(N)cc1`, for which the outcome was inactive. For `CC(c1cc2ccccc2s1)N(O)C(N)=O` (stereo not given), the AC50 was 38.2 µM (active). As to `NCCCN1CCOCC1`, the compound was classed as inactive. Consider `C=C(C)C(=O)NCCCN(C)C`, for which the compound was classed as inactive. For the compound `CCOc1ccccc1OCC`, the result was inactive. Still for that read-out and setting: the same measure for `CNC(=O)Oc1ccc2c(c1)[C@]1(C)CCN(C)[C@@H]1N2C`: “inactive”; for `COc1cc(C(C)(C)C)c(O)c(C(C)(C)C)c1`: “inactive”. `CC(=O)/C=C/C1=C(C)CCCC1(C)C`: the outcome was inactive. Take `O=C(O)c1cn(-c2ccc(F)cc2)c2cc(N3CCNCC3)c(F)cc2c1=O`: the result was inactive. Regarding `CC(C)=CCC[C@](C)(O)[C@@H]1CC=C(C)CC1`, the compound was classed as inactive. Consider `Cc1ccc(C(=O)O)o1`, for which the result was inactive.

Take `O=C(O)c1cn(C2CC2)c2cc(N3CCNCC3)c(F)cc2c1=O`: the compound was classed as inactive. Take `O=C(Oc1ccccc1)c1ccc(O)cc1`: the compound was classed as inactive. Regarding `OCCOc1cccc(OCCO)c1`, the result was inactive. Turning to `COc1cc(C=O)ccc1OC(=O)C(C)C`, the result was inactive. Consider `CC(C)=CCO`, for which the compound was called inactive. `Nc1cc(N)cc(C(=O)O)c1`: the call was inactive. For `COCCOCCOCCOCCOCCO`, the compound was classed as inactive. `O=C1CCCCCCCCCCOCCCCO1`: the compound was called inactive.

On to `CCCCC(CC)COCCC#N` (stereo not given), for which the call was inactive.
